Results on three molecules are retold here after the supplement of paper PMC8728848.

The sample as a whole holds a higher share of the strongest signals than the screen did.

Common to all, as to test: glycan array binding signal (z-score within array); higher = stronger binding
What all share (details): glycan notation: IUPAC condensed, linker removed

Assay [1] deals with Fuc(a1-2)[Gal(a1-3)]Gal. The gist of the method:
(§1)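 The Consortium for Functional Glycomics database supplied 3228 glycan arrays, of which those lacking an available protein sequence were dropped. The binding signal, a within-array Z-score, was averaged across arrays of the same protein sequence and across linkers. Negative scores can be read as non-binding.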

In assay [2] the target is Fuc(a1-2)[Gal(a1-3)]Gal(b1-4)Glc. The gist of the method: as §1
Assay [3] deals with Fuc(a1-2)[Gal(a1-4)]Gal(b1-4)GlcNAc. A digest of the protocol:
as §1

For assay [4], the target named is Fuc(a1-2)[GalNAc(a1-4)]Gal(b1-4)GlcNAc. A digest of the protocol:
as §1

Assay [5] deals with Fuc(a1-4)GlcNAc. A digest of the protocol:
as §1

The target of assay [6] is Gal(a1-3)Gal. A digest of the protocol: as §1
The target in assay [7] is Gal(b1-3)GlcNAc(b1-3)Gal(b1-3)GlcNAc. A digest of the protocol:
as §1

In assay [8] the target is Gal3S(b1-4)GlcNAc6S. A digest of the protocol:
as §1

Assay [9] has as its target GalNAc(a1-3)Gal. The gist of the method:
as §1

Assay [10] deals with GlcA(b1-3)GlcNAc. A digest of the protocol: as §1
Assay [11] has as its target GlcNAc(a1-3)Gal(b1-4)GlcNAc. The gist of the method: as §1
Assay [12] deals with GlcNAc(a1-6)Gal(b1-4)GlcNAc. A digest of the protocol: as §1
Assay [13] deals with GlcNAc(b1-3)Gal(b1-4)Glc. The gist of the method: as §1
Assay [14] concerns the target Neu5Ac(a2-6)GalNAc. A digest of the protocol:
as §1

Assay [15] deals with Neu5Ac(a2-8)Neu5Ac(a2-3)[GalNAc(b1-4)]Gal(b1-4)Glc. A digest of the protocol: as §1
For assay [16], the target named is Neu5Gc(a2-3)Gal(b1-4)Glc. The gist of the method:
as §1

Assay [17] deals with Neu5Gc(a2-3)Gal(b1-4)GlcNAc. The gist of the method: as §1
The target in assay [18] is Neu5Gc(a2-6)GalNAc. A digest of the protocol: as §1
Assay [19] addresses Fuc(a1-2)Gal6S(b1-4)GlcNAc. The gist of the method: as §1
Assay [20] deals with Fuc(a1-2)[GalNAc(a1-3)]Gal(b1-4)GlcNAc. A digest of the protocol:
as §1

For assay [21], the target named is Fuc(a1-2)[GalNAc(a1-3)]Gal(b1-4)[Fuc(a1-3)]GlcNAc. The gist of the method:
as §1

The target of assay [22] is Gal(a1-4)Gal(b1-4)Glc. A digest of the protocol: as §1
The target of assay [23] is Gal(b1-3)Gal(b1-4)GlcNAc. A digest of the protocol: as §1
Assay [24] has as its target Gal(b1-3)GalNAc(b1-4)[Neu5Ac(a2-3)]Gal(b1-4)Glc. A digest of the protocol: as §1
Assay [25] deals with Gal(b1-3)[Neu5Ac(a2-6)]GalNAc. A digest of the protocol:
as §1

The target of assay [26] is Gal(b1-4)GlcNAc(a1-6)Gal(b1-4)GlcNAc. A digest of the protocol:
as §1

Assay [27] deals with Gal(b1-4)GlcNAc(b1-3)Gal(b1-4)[Fuc(a1-3)]GlcNAc(b1-3)Gal(b1-4)[Fuc(a1-3)]GlcNAc. The gist of the method: as §1
In assay [28] the target is Gal(b1-4)GlcNAc(b1-3)[Gal(b1-4)GlcNAc(b1-6)]Gal(b1-4)GlcNAc. A digest of the protocol: as §1
For assay [29], the target named is Gal3S6S(b1-4)GlcNAc6S. The gist of the method: as §1
The target of assay [30] is Man(a1-2)Man(a1-3)[Man(a1-2)Man(a1-6)]Man(a1-6)[Man(a1-2)Man(a1-2)Man(a1-3)]Man. A digest of the protocol: as §1
Assay [31] concerns the target Man(a1-3)[Man(a1-6)]Man. A digest of the protocol: as §1
The target in assay [32] is Man(a1-3)[Man(a1-6)]Man(a1-6)[Man(a1-3)]Man(b1-4)GlcNAc(b1-4)GlcNAc. A digest of the protocol:
as §1

The target of assay [33] is Neu5Ac(a2-3)Gal(b1-3)GalNAc6S. The gist of the method:
as §1

The target of assay [34] is Neu5Ac(a2-3)Gal(b1-3)GlcNAc(b1-3)Gal(b1-3)GlcNAc. A digest of the protocol: as §1
Assay [35] concerns the target Neu5Ac(a2-3)GalNAc(b1-4)GlcNAc. A digest of the protocol:
as §1

For assay [36], the target named is Neu5Ac(a2-8)Neu5Ac. A digest of the protocol: as §1
Assay [37] concerns the target Fuc(a1-3)[Gal(b1-4)]GlcNAc(b1-4)Gal(b1-4)[Fuc(a1-3)]GlcNAc. The gist of the method:
as §1

For assay [38], the target named is Fuc(a1-3)[GalNAc(b1-4)]GlcNAc. The gist of the method:
as §1

Assay [39] concerns the target Gal(a1-3)Gal(b1-4)GlcNAc. A digest of the protocol: as §1
The target in assay [40] is Gal(a1-3)[Gal(a1-4)]Gal(b1-4)GlcNAc. A digest of the protocol: as §1
Assay [41] concerns the target Gal(b1-3)Gal. A digest of the protocol:
as §1

The target in assay [42] is Gal(b1-3)GlcNAc(b1-3)Gal(b1-4)Glc. A digest of the protocol: as §1
Assay [43] deals with Gal(b1-3)[Neu5Ac(b2-6)]GalNAc. The gist of the method:
as §1

The target of assay [44] is Gal(b1-4)GlcNAc(b1-3)Gal(b1-4)GlcNAc(b1-3)Gal(b1-4)GlcNAc. A digest of the protocol: as §1
Assay [45] concerns the target Gal(b1-4)GlcNAc(b1-6)[Gal(b1-3)]GalNAc. The gist of the method: as §1
The target of assay [46] is GlcNAc(b1-3)Gal(b1-4)GlcNAc. A digest of the protocol:
as §1

In assay [47] the target is Neu5Ac(a2-3)Gal(b1-3)[Fuc(a1-4)]GlcNAc(b1-3)Gal(b1-4)[Fuc(a1-3)]GlcNAc. The gist of the method:
as §1

For assay [48], the target named is Neu5Ac(a2-3)[GalNAc(b1-4)]Gal(b1-4)Glc. The gist of the method: as §1
The target in assay [49] is Neu5Ac(a2-3)[GalNAc(b1-4)]Gal(b1-4)GlcNAc. The gist of the method:
as §1

Assay [50] has as its target Neu5Ac(a2-6)Gal(b1-4)Glc. The gist of the method:
as §1

B1: SLR2P2A3 (Tachypleus tridentatus), TAL2_TACTR (protein)
chain: MEKGTPPTHDSDNWMGRAKKIGNGGWNQFQFLFFDPNGYLYAVSKDKLYKASPPQSDTDNWIARATEIGSGGWSGSKFLFFHPNGYLYAVHGQRLYKALPPVSNQD
With B1, the “glycan array binding signal (z-score)” value is -0.054 in [1]; -0.191 in assay [2]; -0.148 in [3]; 7.28 in [4]; -0.416 in assay [5]; -0.317 in assay [6]. For the same molecule, the “glycan array binding signal (z-score)” value in assay [7] is -0.344; in [8], -0.09; in assay [9], 6.13; in [10], 0.168; in [11] it was 5.44; in assay [12], 6.84. Further, the “glycan array binding signal (z-score)” value in [13] is 5.09; in assay [14], -0.16; in assay [15] it was -0.279; in assay [16], -0.253; in assay [17] it was -0.059; in [18] it was -0.125.

B2: R410P1E11 (Tachypleus tridentatus), TAL2_TACTR (protein)
chain: MEKGTPPTHDSDNWMGRAKEIGNGGWDQFQFLFFDPNGYLYAVSNDKLYKASPPQSDTDNWIARATEIGSGGWSGFKFLFFHPNGYLYAVRGQRFYKALPPVSNQD
With B2, the “glycan array binding signal (z-score)” value in [19] was -0.187; in assay [2], -0.282; in assay [20], 2.74; in assay [21], 1.41; in assay [4] it was 5.65; in assay [5] it was -0.369. Also, the “glycan array binding signal (z-score)” value in assay [22] is -0.323; in assay [23] it was -0.622; in assay [24], -0.397; in assay [25], -0.538; in [26] it was -0.52; in assay [27], -0.411. Also, the “glycan array binding signal (z-score)” value was -0.144 in assay [28]; 0.451 in assay [29]; 7.43 in assay [9]; 3.25 in assay [11]; 10.1 in assay [12]; -0.751 in assay [30]. Besides, the “glycan array binding signal (z-score)” value in [31] is -0.45; in assay [32] it was -0.483; in [33] it was -0.515; in assay [34], 0.008; in assay [35], 0.139; in assay [36], -0.039.

B3: SIGNR8 (Mus musculus) (protein)
chain: MAGEPEFHQSKNHEEEVTSGEQGFAEHDPEGLICSSKSLQGHLTQVPWLLLLLISLGLFLLMLATLVQVSRIRAYSQGQTQDQQGSSSLDKVAVPREQTHSGLEQIQQIQQQLTQFNASLAGLCRPCPWDWELFQGSCYLFSRTLGSWETSASSCEDLGAHLVIVNSVSEQRFMKYWNVRKNQRSWIGLSDHIHEGSWQWVDGSALKFSFWKEGEPNNDGDEDCVELFMDDWNDNKCTEQNFWVCEQPSAPCPHH
As to B3, the “glycan array binding signal (z-score)” value in [1] was 2.32; in assay [3], 3.32; in [21], -0.386; in assay [37], -0.385; in assay [38], -0.369; in assay [6] it was 2.62. Also, the “glycan array binding signal (z-score)” value in [39] is 3.18; in assay [40] it was 4.59; in assay [41], 4.35; in [24] it was -0.329; in [42] it was -0.386; in assay [43], -0.394. Further, the “glycan array binding signal (z-score)” value in assay [44] was 1.7; in assay [45], 2.18; in [9], -0.329; in [46], -0.398; in assay [31], -0.373; in [47] it was -0.393. Further, the “glycan array binding signal (z-score)” value was -0.4 in assay [48], -0.4 in assay [49] and -0.394 in [50].
